Assay outcomes (PubChem BioAssay)
The list is not random: actives were taken first. Their share in the collection is about 19%.
IL-1B inflam inh: inhibitors of inflammasome signaling (IL-1 beta secretion). hit rate 4.7% among 360,000. THP-1 LPS/ATP IL-1B secretion, AlphaLISA, 16 h; hits give low values. activity change, % at 57.5 µM; in the data active = activity change below about -50%; inconclusive = mostly about -30% to -49%
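Secreted IL-1B measured by AlphaLISA bead assay after 16 h compound exposure of THP-1 cells; compounds (final up to 57.5 uM) added 1 h before LPS (250 ng/mL) and ATP (1.25 mM) stimulation; lower signal means less secretion.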
HT1080 IDH1KD tx: toxicity to HT-1080 IDH1 knockdown cells (counter line); HT-1080 IDH1 knockdown viability, ATP luminescence, 48 h; Potency, µM (doses to about 46.1 µM), without a hit: top-dose activity, negative = toxicity, usual class: cytotoxic; hit rate 2% among 360,000; AID 686971;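 also: potency is read from the fitted curve at half-maximal effect; 0% = DMSO wells and -100% = cell-free medium wells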
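Viability of IDH1-knockdown HT-1080 fibrosarcoma cells was assessed by CellTiter-Glo after 48 h at 37 °C with titrated compound; concentration-effect curves were classified by fit quality and response size.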
DT40 TDP1 CPT: DT40-hTDP1 cell growth loss with CPT; AID 686979; chicken DT40 Tdp1-/-;hTDP1 cells + 20 nM CPT, ATP luminescence, 48 h; Potency, µM (doses to about 46.2 µM), inactives show at the top dose activity change, negative = growth inhibition, hits mostly inhibitors; hit rate 12% among 420,000; also: potency is read from the fitted curve at half-maximal effect; nearly all actives have a fitted effect of over 55% in size
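Cell growth measured by CellTiter-Glo luminescence after a minimum 48 h, 37 C compound exposure with 20 nM CPT in Tdp1-knockout DT40 cells stably expressing hTDP1, seeded 400/well; qHTS titration format.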
HT1080-NT tox: kills 2HG-producing HT-1080-NT fibrosarcoma cells; HT-1080-NT fibrosarcoma viability, CellTiter-Glo ATP luminescence, 48 h; Potency, µM (titrated, usually from 46.1 µM), for inactives: at the highest dose activity, negative = less viability, usual class: cytotoxic; hit rate 1.6% among 360,000;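 also: NT is the 2HG producing partner of a matched IDH1 knockdown line; potency is read from the fitted curve at half-maximal effect; 0% = DMSO-treated cells and -100% = media-only wells without cells; nearly all actives have a fitted effect of over 55% in size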
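Viability by CellTiter-Glo luminescence after 48 h compound exposure at 37C of HT-1080-NT cells (750/well, RPMI, 5% FBS). % activity scaled between DMSO wells and medium-only wells, then curve-fitted and categorized by curve class.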
DT40 TDP1 no CPT: qHTS for Inhibitors of human tyrosyl-DNA phosphodiesterase 1 (TDP1): qHTS in cells in absence of CPT | Potency, µM (titrated, usually from 46.2 µM), for inactives: at the top dose activity change, negative = growth inhibition, usual class: inhibitors | hit rate 15% among 420,000 | DT40 Tdp1-/- hTDP1 cells, no CPT, ATP luminescence, 48 h | AID 686978, 2013; also: potency is read from the fitted curve at half-maximal effect; nearly all actives have a fitted effect of over 55% in size
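Readout: luminescence from CellTiter-Glo after 30 min in the dark at RT. Cells: DT40 Tdp1-/- with stable hTDP1, 400/well. Exposure: compounds alone, ≥48 hr, 37 °C.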
* = called active by the depositor; ? = inconclusive; · = not tested or not shown; ! = repeats disagree; [ ] = dose if it differs, or a comment. Unless noted, calls follow the shape of the dose curve; as a rule, active = well fitted curve in the direction sought with a large enough effect; inconclusive = small, poorly fitted or top-dose-only effect, or another doubt; inactive = no such curve, though single readings can be large; an effect the other way counts as inactive or inconclusive. Unless noted, % is scaled to controls: 0 for no effect and ±100 for the full control effect.

SMILES | IL-1B inflam inh | HT1080 IDH1KD tx | DT40 TDP1 CPT | HT1080-NT tox | DT40 TDP1 no CPT
CCc1nnc(NC(=O)CSc2nc3ccc(OC)cc3[nH]2)s1 | 27 | 13% | 2% | 10% | -7%
CC1(C(=O)N2CC3(CC(c4cccc(NC(=O)COc5ccc(Cl)cc5)c4)=NO3)C[C@@H]2C(N)=O)CC1 (some centres undefined) | ? | 2% | 13µM* | 1% | 15µM*
CCN(CC)CCNC(=S)Nc1ccc2nc(N3CCN(C)CC3)cc(C)c2c1 | -51* | -20% | 26µM* | ? | 16µM*
CN(C)NC(=S)NC1CCS(=O)(=O)C1 (centres undefined) | 9 | 8% | 7% | 14% | 26%
NC(=O)CCN1CCCCC1 | 14 | 15% | 1% | 6% | 23%
COc1ccc(NS(=O)(=O)c2cc(NC(=O)CCc3ccccc3)ccc2N2CCOCC2)cc1 | -30 | -9% | ? | -13% | -22%
Cc1ccc(-n2cccn2)c(CN2CCCC(CNC(=O)c3ccc(F)cc3)C2)c1 (centres undefined) | -3 | -28% | ? | ? | 12µM*
N#CCSc1nnc(SCC#N)s1 | -71* | -18% | -3% | -19% | 5%
O=C(CSc1nc2cc3ccccc3cc2[nH]1)Nc1cccc(C(F)(F)F)c1 | · | · | 18µM* | · | 21µM*
CC(C)C1CC(CCN)(c2ccccc2)CCO1 (centres undefined) | -15 | 4% | ? | -9% | -11%
C=CCc1ccc(OCc2ccc(C(=O)Nc3ccc(NC(C)=O)cc3)o2)c(OC)c1 | 10 | -11% | ? | -7% | 16µM*!
O=C(Cn1c(=O)oc2ccccc21)N1CCCC1 | -9 | 2% | -1% | 8% | 20%
CC(C)(C)c1ccc(C(=O)N/N=C/c2cccc(Cl)c2)cc1 | ? | ? | ? | ? | 16µM*
O=C(O)c1ccc(Cl)c(S(=O)(=O)Nc2cccc(C(=O)Nc3cccc(C(F)(F)F)c3)c2)c1 | 21 | 0% | 0% | 0% | -3%
Cc1onc(-c2ccccc2)c1C(=O)Nc1cccc(S(=O)(=O)NC2=NCCC2)c1 | -13 | 1% | ? | -4%[9.24 µM] | 21%
CC(=O)Nc1ccc(SCC(=O)c2c(N)n(Cc3ccccc3)c(=O)n(C)c2=O)cc1 | 36 | 5% | ? | -1% | 8.2µM*
Cc1ccc(NC(=O)CSc2n[nH]c(-c3ccccn3)n2)cc1 | 57 | ? | 5.8µM* | -15% | -79%
O=C(CN1CCN(C(=O)c2ccco2)CC1)Nc1cc(C(F)(F)F)ccc1Cl | -9 | 1%[9.24 µM] | ? | 8% | 23µM*
O=C(COc1ccc(Cl)cc1)NN=C1CCCCCCC1 | -12 | 0% | 16% | 5% | -7%
Cc1nnc(-c2cccc(Br)c2)c2cn(-c3cccc(Br)c3)nc12 | 0 | -28% | ? | -11% | 16µM*
CC1=C(C(=O)Nc2ccc(C)cc2C)C(c2cccs2)n2nc(SCc3cccc(C)c3)nc2N1 (centres undefined) | · | · | 21µM* | · | 18µM*
c1ccc(Nc2scc(-c3ccccc3)[n+]2Cc2ccco2)cc1 | 10 | -1% | 16µM* | ? | 23µM*
CCCSc1nc2sc3c(c2c(=O)n1-c1ccc(C)cc1)CCCC3 | · | · | ? | · | 9.2µM*
COc1ccc(/C=C2/CCc3ccccc3C2=O)cc1CN1CCOCC1 | -1 | -4% | 23µM* | 3% | 16µM*
Clc1ccc(Cl)c(OCCCCN2CCNCC2)c1 | -74* | ? | 5.8µM* | ? | ?
SMILES | IL-1B inflam inh | HT1080 IDH1KD tx | DT40 TDP1 CPT | HT1080-NT tox | DT40 TDP1 no CPT
CN(CC(=O)Nc1ccc(Cl)c(Cl)c1)C(=O)c1cccc2cccnc12 | -1 | -3% | ? | 0% | -27%
CCOc1ccc(CCNC(=O)c2ccc3c(c2)N(Cc2ccc(F)cc2)CCS3)cc1 | · | · | ? | · | 15µM*
COC(=O)C1CCc2c(ccc3c2CCCC3)C1=O (centres undefined) | -13 | 12% | 18% | 23% | -12%
CCSc1nc2c([nH]c3ccccc32)c(=O)n1CC | · | · | 3% | · | -19%
CC(C)Nc1nc(NCCOc2ccccc2)c2sccc2n1 | -72* | 23µM* | 21µM* | 26µM* | 9.2µM*
CCN(CC)S(=O)(=O)c1ccc2c(c1)N(CC(=O)Nc1ccc(NC(C)=O)cc1)C(=O)CO2 | 7 | 4% | 3% | 6% | -17%
COCCN(C(=O)COC(=O)c1ccc(C=O)cc1)c1c(N)n(Cc2ccccc2)c(=O)[nH]c1=O | -7 | -4% | 0% | 8% | -12%
CC1CCN(C2=C(NS(=O)(=O)c3ccc(Br)cc3)C(=O)c3ccccc3C2=O)CC1 | ? | -24% | ? | 18µM* | 18µM*
CCOc1ccc(NC(=S)N2CCCN(Cc3cccc(Cl)c3)C2)cc1 | -61* | ? | ? | -1% | ?
Cc1ccc2[nH]c(O)c(N=Nc3nc4ccccc4s3)c2c1 | 18 | -1% | 10µM* | ? | 7.3µM*
O=C1Nc2ccccc2-c2nnnn2C1N1CCCCC1 (centres undefined) | 21 | 13% | 5% | 10% | -11%
O=S1(=O)N[C@@H](CC2CCCCC2)COc2cc(Br)ccc21 | 8 | -29% | 15µM* | ? | ?
